# Data published in PubChem BioAssay (NCATS).
# Values without a mark were called inactive. The source made the active and inactive calls. Calls come from the whole dose curve; as a rule, active = well fitted curve in the direction sought with a large enough effect; inconclusive = small, poorly fitted or top-dose-only effect, or another doubt; inactive = no such curve, though single readings can be large or run the other way.
# Target: Guanine nucleotide-binding protein G(i) subunit alpha-1 (Homo sapiens) (UniProt P63096)
# Sequence (P63096 whole entry, looked up): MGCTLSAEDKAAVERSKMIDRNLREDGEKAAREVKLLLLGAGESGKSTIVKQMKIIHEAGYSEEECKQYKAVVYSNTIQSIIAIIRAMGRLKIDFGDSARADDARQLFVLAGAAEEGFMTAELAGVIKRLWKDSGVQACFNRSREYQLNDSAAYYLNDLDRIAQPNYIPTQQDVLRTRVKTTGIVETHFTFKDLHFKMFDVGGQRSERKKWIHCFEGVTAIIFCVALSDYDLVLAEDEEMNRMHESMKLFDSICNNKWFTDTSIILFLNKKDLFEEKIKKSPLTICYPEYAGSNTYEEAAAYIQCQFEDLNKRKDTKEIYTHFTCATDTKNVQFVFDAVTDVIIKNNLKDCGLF
# Assay: qHTS Assay for Inhibitors of RGS12 GoLoco Motif Activity (Green Fluorophore) (AID 879);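 for activity, negative = inhibition: 0% = labeled peptide with Gαi1 and full inhibition = labeled peptide alone without protein; negative values mean loss of peptide binding seen as reduced polarization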
# Conditions: Galphai1/FITC-RGS12 GoLoco peptide, fluorescence polarization; series mostly up to 57.1 µM; activity, negative = inhibition: at the top concentration
# Description: Assay Overview: NIH Molecular Libraries Screening Centers Network [MLSCN] NIH Chemical Genomics Center [NCGC] MLSCN Grant: NS053754-01 Assay Provider: Siderovski, David P, University of North Carolina at Chapel Hill G-protein-coupled receptors (GPCRs) are major targets for drug discovery. The regulator of G-protein signaling (RGS)-protein family has important roles in GPCR signal transduction. RGS proteins contain a conserved RGS-box, which is often accompanied by other signaling regulatory elements. RGS proteins accelerate the deactivation of G proteins to reduce GPCR signaling; however, some also have an effector function and transmit signals. Combining GPCR agonists with RGS inhibitors should potentiate responses, and could markedly increase the agonist's regional specificity. The diversity of RGS proteins with highly localized and dynamically regulated distributions in brain makes them attractive targets for pharmacotherapy of central nervous system disorders. […] A complex of Gai1 and fluorescently labeled G-alpha-binding peptide (the "GoLoco motif") derived from RGS12 is incubated with library members. Inhibitors of the binding are detected by a decrease in the fluorescence polarization (FP) of the fluorophore. Protein was supplied by Prof. David Siderovski, University of North Carolina at Chapel Hill.
# Assay Protocol: Reagents/Controls: Assay Buffer: 10 mM Tris-HCl, 150 mM NaCl, 0.1 mM GDP (prepared fresh), and 0.05% NP40 at pH 7.5. […] 10 nM FITC labeled peptide/50 nM protein in columns 1, 2, 5 - 48. Titration of unlabeled peptide control ([H][…][NH2], custom synthesized and HPLC-purified by Tufts University Core Facility) from 10 mM, then 1:2 dilution, 16-point in duplicate, pin-transferred to column 2, rows 1 to 32. Column 1 is neutral. FITC-labeled RGS12-GoLoco peptide was custom-synthesized and HPLC-purified by Michael Berne of Tufts University Assay Steps. Four uL of reagents were dispensed to 1536-well Greiner black solid-bottom plates. Compounds and controls (23 nL) were transferred via Kalypsys PinTool. The plates were incubated for 10 min at room temperature, and then read on ViewLux (Perkin-Elmer) High-throughput CCD imager using FITC polarization filter sets for the fluorescein-labeled decapeptide probe.During dispense, reagent bottles were kept submerged into 4 deg C water bath and all liquid lines were covered with aluminum foil to minimize probe and protein degradation. All screening operations were performed on a Kalypsys robotic system (Kalypsys, Inc., San Diego, CA) containing one RX-130 and two RX-90 anthropomorphic robotic arms.
# Potency is the fitted concentration of half-maximal effect.
SMILES,"activity, negative = inhibition [%]",Potency
Nc1ncn([C@@H]2O[C@H](CO)[C@@H](O)[C@H]2O)c(=O)n1,-18.3,–
CCN(CC)CCNC(=O)c1cc(S(C)(=O)=O)ccc1OC,-14.2,–
CCOC(=O)c1cnc2c(cnn2CC)c1NN=C(C)C,-4.78,–
CCNC(=O)N1CCN(CCCC(c2ccc(F)cc2)c2ccc(F)cc2)CC1,-4.59,–
CN1CCN(C2=Nc3ccccc3Oc3ccc(Cl)cc32)CC1,2.05,–
CN(C)CCCN1c2ccccc2Sc2ccc(C(F)(F)F)cc21,-20.4,–
C[C@]12CCC(=O)C=C1CC[C@@H]1[C@@H]2C(=O)C[C@@]2(C)[C@H]1CC[C@]2(O)C(=O)CO,1.81,–
CSc1ccc(C(=O)c2[nH]c(=O)[nH]c2C)cc1,-7.06,–
CC(C)NNC(=O)c1ccncc1,-2.63,–
COc1cc(Cc2cnc(N)nc2N)cc(OC)c1OC,3.88,–
CC[N+](C)(C)c1cccc(O)c1,4.93,–
CCCC(C(=O)OCCN(CC)CC)(c1ccccc1)c1ccccc1,-19.5,–
O=C(O)CP(=O)(O)O,1.9,–
COCC(=O)O[C@]1(CCN(C)CCCc2nc3ccccc3[nH]2)CCc2cc(F)ccc2[C@@H]1C(C)C,-19.4,–
CN(C)C(=O)Oc1cccc([N+](C)(C)C)c1,-18.8,–
C[C@H](CS)C(=O)N1CCC[C@H]1C(=O)O,8.32,–
CCN(CC)CCOCCOC(=O)C1(c2ccccc2)CCCC1,-12.7,–
CCc1cccc(N(C)C(N)=Nc2cccc3ccccc23)c1,7.07,–
CN(C)C(=O)Oc1ccc[n+](C)c1,-19,–
C[N+](C)(C)CCOC(=O)CCC(=O)OCC[N+](C)(C)C,-9.52,–

SMILES,"activity, negative = inhibition [%]",Potency
C[C@]12C=CC(=O)C=C1CC[C@H]1[C@@H]3C[C@@H](O)[C@](O)(C(=O)CO)[C@@]3(C)C[C@H](O)[C@@]12F,-5.25,–
O=C(CCNNC(=O)c1ccncc1)NCc1ccccc1,-16.3,–
Cc1ccc(Cl)c(Nc2ccccc2C(=O)O)c1Cl,11.3,–
O=C1NCN(c2ccccc2)C12CCN(CCCC(c1ccc(F)cc1)c1ccc(F)cc1)CC2,-13.8,–
CCN(CC)CC(=O)Nc1c(C)cccc1C,-0.865,–
OCCN1CCN(CCCN2c3ccccc3C=Cc3ccccc32)CC1,–,inactive
O=c1[nH]c(=O)n([C@H]2C[C@H](O)[C@@H](CO)O2)cc1Br,7.41,–
C[n+]1cc2c3c(ccc2c2ccc4cc5c(cc4c21)OCO5)OCO3,–,12.6 µM (active)
CCCCNc1c(C(=O)OCC)c(C)nc2c1cnn2CC,-6.56,–
CCc1c(C)[nH]c2c1C(=O)C(CN1CCOCC1)CC2 (stereo not given),-23.4,–
COC(=O)[C@@H](N)Cc1ccc(O)c(O)c1,-18.6,–
Brc1c(NC2=NCCN2)ccc2nccnc12,-5.88,–
NC(N)=NC(=O)Cc1c(Cl)cccc1Cl,-0.778,–
CCN1CCc2nc(N)oc2CC1,-11.9,–
Cc1scc2c1N(C(=O)CN1CCN(C)CC1)c1ccccc1NC2=O,-2.04,–
N[C@@H](COP(=O)(O)O)C(=O)O,-16.4,–
CN(C)CCOC(=O)COc1ccc(Cl)cc1,5.32,–
CCC(=O)c1ccc2c(c1)N(CCCN(C)C)c1ccccc1S2,2.53,–
CCO/C([O-])=N/c1c[n+](N2CCOCC2)no1,-22.2,–
C[C@]12CCC(=O)C=C1CC[C@@H]1[C@@H]2CC[C@@]2(C)[C@H]1CC[C@]2(O)C(=O)CO,9.34,–
